Rows were chosen to be rich in hits. Some 3.5% of all compounds tested hit in one or more screens of this group.
BoNT A protease = BoNT A light chain protease inhibition. multiplex microsphere protease substrate cleavage, flow cytometry. inhibition, % at 10 µM. hit rate 0.17% among 360,000; further: plate controls were buffer without enzyme for full effect and enzyme alone for no effect
BoNT-F LC inh = blocks Botulinum neurotoxin F light chain protease; inhibition, % at 10 µM; Multiplex microsphere protease cleavage assay, flow cytometry; hit rate 0.22% among 360,000; in the data active means inhibition above about 35%, passing the limit was not always enough; inconclusive means no clear call, values can overlap the other calls; further: plate controls were buffer without enzyme for full effect and enzyme alone for no effect
Bead autofluor = compound fluorescence in toxin protease inhibitor counterscreen | fluorescence intensity (no concentration beside the values) | compound autofluorescence counterscreen, microsphere flow cytometry; active compounds read high | hit rate 3.1% among 360,000 | AID 624483; in the data active means fluorescence intensity above about 16000; inconclusive means no clear call, values can overlap the other calls
Anthrax LF inh2 = anthrax lethal factor protease inhibition; multiplex microsphere protease cleavage assay, LF; inhibition, % at 10 µM; hit rate 0.12% among 360,000; AID 588501; further: plate controls were buffer without enzyme for full effect and enzyme alone for no effect
Target sequence (P15917 whole entry, looked up): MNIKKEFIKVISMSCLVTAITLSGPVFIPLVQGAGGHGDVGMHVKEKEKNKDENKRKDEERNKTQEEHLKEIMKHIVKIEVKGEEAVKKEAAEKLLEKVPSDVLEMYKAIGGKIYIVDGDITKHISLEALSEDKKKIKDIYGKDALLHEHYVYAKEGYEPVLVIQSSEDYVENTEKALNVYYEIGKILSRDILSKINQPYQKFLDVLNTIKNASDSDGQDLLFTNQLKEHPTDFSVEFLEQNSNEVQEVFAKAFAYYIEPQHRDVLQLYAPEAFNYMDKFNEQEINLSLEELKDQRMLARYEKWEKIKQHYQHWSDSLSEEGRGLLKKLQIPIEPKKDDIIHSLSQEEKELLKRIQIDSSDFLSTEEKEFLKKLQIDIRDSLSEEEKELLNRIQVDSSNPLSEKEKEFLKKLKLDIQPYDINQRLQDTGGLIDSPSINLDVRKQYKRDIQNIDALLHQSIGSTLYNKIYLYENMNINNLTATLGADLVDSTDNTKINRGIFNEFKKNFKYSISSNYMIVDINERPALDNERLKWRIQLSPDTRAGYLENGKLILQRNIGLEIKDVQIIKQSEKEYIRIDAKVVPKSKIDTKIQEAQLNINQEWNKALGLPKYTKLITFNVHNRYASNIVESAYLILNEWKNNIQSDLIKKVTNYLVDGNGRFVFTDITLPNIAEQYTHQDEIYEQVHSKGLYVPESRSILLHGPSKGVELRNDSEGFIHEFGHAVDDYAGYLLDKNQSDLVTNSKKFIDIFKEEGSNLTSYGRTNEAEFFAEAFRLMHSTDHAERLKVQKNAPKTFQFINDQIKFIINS
* hit, by the source's call; ? = inconclusive. Unless noted, no stated cut-off is given here; in the data, active means inhibition above about 30%; inconclusive means no clear call, values can overlap the other calls; inactive means below that.

SMILES	BoNT A protease	BoNT-F LC inh	Bead autofluor	Anthrax LF inh2
CN(C)CCNC(=O)C1CCCNC1=O (configuration not stated)	?	-3	22891*	0
Cc1ccc(S(=O)(=O)NCC(=O)OCC(=O)Nc2ccc3c(c2)OCCO3)cc1	-1	-12	3434	-4
COc1cc(NC(=O)Nc2nnc([C@H]3C[C@H](O)[C@@H](CO)O3)s2)cc(OC)c1	0	-10	3515	-10
COc1ccccc1CNC(=O)c1ccc(CS(=O)(=O)c2ccccc2OC)o1	-2	-4	22833*	-3
COc1cccc(-c2nnn(CC(=O)N(C3CCCCC3)C3CCS(=O)(=O)C3)n2)c1 (configuration not stated)	0	6	3616	1
CCOC(=O)c1c(-c2cccc([N+](=O)[O-])c2)cn2ccccc12	-1	-3	4292	-2
CN(Cc1nc2ccccc2c(=O)[nH]1)C(=O)c1cccc(S(=O)(=O)N2CCc3ccccc32)c1	0	-5	8593	2
Cc1cccc(-c2nc(CSCC(=O)N3CCN(c4ccccn4)CC3)c(C)o2)c1	-1	-7	16627*	-5
Oc1c(C=C2N=c3ccccc3=N2)sc(=S)n1-c1ccccc1	44*	17	2577	26
COC(=O)c1ccc(Cl)c(NC(=O)CN2CCN(C)CC2)c1	?	-3	23083*	-4
CC(=O)Cn1cnc2c(cnn2-c2ccc(F)cc2)c1=O	0	-9	4218	-3
Cc1ccccc1Cn1ccc(-c2ccc(Cl)cc2)c(C#N)c1=O	0	-4	23457*	-4
Cc1c(Cl)cccc1NC(=O)CC(Cc1ccccc1)C(=O)O (configuration not stated)	-2	32	3577	-3
CC1CC(=O)N(CC(=O)Nc2ccc3c(c2)OCO3)c2ccccc2S1 (configuration not stated)	-4	-6	17388*	-5
CCOC(=O)c1[nH]c(C)c(C(=O)Nc2ccc(Cl)cc2)c1C	0	-2	5548	-1
CCOC(=O)C1=C(C)C(c2ccccc2)NC(=S)N1 (configuration not stated)	3	1	18384*	-1
Cc1cc(C(=O)Nc2cc(C(F)(F)F)ccc2N2CCOCC2)no1	0	7	5797	0
O=C(CC(c1ccco1)S(=O)(=O)c1ccccc1)c1ccc(F)cc1 (configuration not stated)	3	4	22035*	-4
CC1CN(c2nc3c(c(=O)n(C)c(=O)n3C)n2Cc2c(F)cccc2Cl)CC(C)O1 (configuration not stated)	4	6	18917*	-2
O=C(NNC(=O)c1ccccc1Br)c1ccc(SCC2CCCO2)c([N+](=O)[O-])c1 (configuration not stated)	4	6	21390*	-1
C=CCNC(=S)Nc1c(N)n(C)c(=O)n(C)c1=O	1	-7	?	-5
COc1ccc(OCCSc2nnc(CCNC(=O)c3ccc(OC)cc3)n2C)cc1	0	3	8027	4
CCn1ncc(C(=O)Nc2cc(C)on2)c1C	1	-1	21849*	-6
COc1cc(C(=O)Nc2ccc(Br)cc2C(=O)c2cc(OC)c(OC)c(OC)c2)cc(OC)c1OC	0	-2	24193*	-2
Cc1ccccc1Cn1cnc2c([N+](=O)[O-])c(C)c(C)cc21	1	2	21365*	0
SMILES	BoNT A protease	BoNT-F LC inh	Bead autofluor	Anthrax LF inh2
Cc1ccc(C(=O)N(c2ccccn2)C(C)c2ccco2)cc1C (configuration not stated)	?	4	21171*	-3
CCC(C)c1ccccc1NC(=O)c1cccnc1 (configuration not stated)	-2	-3	23335*	-5
CCC(=O)N1CCN(c2ccc(NC(=O)c3cccs3)cc2)CC1	-2	-8	17020*	-3
COc1ccc(Cl)cc1N(CC(=O)Nc1ccccc1SC)S(C)(=O)=O	?	0	19767*	2
C(=C\CSc1nnnn1-c1ccccc1)/CSc1nnnn1-c1ccccc1	1	3	20060*	-3
N#CCSc1nc2c(sc(=S)n2Cc2ccco2)c(=O)n1-c1ccc(F)cc1	-3	-5	21835*	-2
COC(=O)C1CCN(C(=O)c2ccccc2NC(C)=O)CC1	0	4	8333	-5
O=C(NCCc1c[nH]c2ccccc12)c1ccc([N+](=O)[O-])o1	0	-8	3540	-5
O=C(Nc1ccc(S(=O)(=O)NCCc2ccccc2)cc1)c1ccco1	1	0	23096*	-2
CCc1cc2c(SCC(=O)c3ccccc3)ncnc2s1	-1	-14	3179	-5
Cc1ccccc1NC(=O)CCN1C(=O)CSC1=O	1	-2	3618	-1
COc1ccc(C(=O)N2CCN(Cc3cc(OC)ccc3OC)CC2)cc1	0	?	4285	-1
CN(CCc1ccccn1)C(=O)Nc1ccc(Cl)cc1	-2	-1	17188*	-1
CC1CN(S(=O)(=O)c2ccccc2)CC(C)O1 (configuration not stated)	?	0	23507*	0
CCCNS(=O)(=O)c1cccc(C(=O)NC2CCCc3ccccc32)c1 (configuration not stated)	1	3	22288*	-1
N#C/C(C(=O)N1CCOCC1)=C1\Nc2ccccc2S1	0	1	20837*	-1
CN(C)S(=O)(=O)N(CC(=O)Nc1ccc(F)c(F)c1)c1ccccc1	1	0	19146*	-1
CCCCCCCCN1C(=O)[C@H](CC(=O)NCc2cccc(C(F)(F)F)c2)C[C@@]2(C(=O)OC)CCCCC=C12	-2	-44	6285	-4
Cc1nc(NC(=O)COC(=O)C2CC2C)c(Cl)cc1Cl (configuration not stated)	0	-7	3657	1
COc1cccc(C(=O)Nn2cnnc2)c1	0	-7	4632	-2
C[C@@H]1CN([C@H](C)CO)C(=O)c2c(c3ccccc3n2C)-c2ccccc2CO[C@H]1CN(C)S(=O)(=O)c1cn(C)cn1	0	-8	3759	0
N#Cc1ccc(CN2CCN(C(=O)C3CC(=O)N(c4ccc5c(c4)OCCO5)C3)CC2)cc1 (configuration not stated)	-1	-9	4608	-3
COc1ccccc1OCc1ccc(C(=O)N2N=C(C(F)F)CC2(O)C(F)F)o1 (configuration not stated)	-3	-4	16851*	-1
COc1ccc(/C(N)=N/OC(=O)Cc2ccccc2OC)cc1	-2	-5	21398*	-4
CSc1ccc(CN2C(=O)C(F)(F)Oc3c(C(C)=O)cccc32)cc1	-1	-6	3895	0
SMILES	BoNT A protease	BoNT-F LC inh	Bead autofluor	Anthrax LF inh2
CCn1c(SCC(=O)NCc2cccs2)nnc1-c1cccs1	-2	0	23563*	-1
COc1ccncc1-c1ccc(C2=CC(=O)CC(C)(C)C2=O)cc1	5	5	3319	5
O=C(Cn1nnc(-c2ccccc2NC(=O)C2CC2)n1)NC1CCCCC1	-1	-12	6780	-4
COc1cc(C)ccc1S(=O)(=O)NC(=O)C1(C)CCN1C(=O)COc1ccc(Cl)cc1 (configuration not stated)	0	-2	2683	-4
CCC(C)(C)NC(=O)CN(Cc1cccs1)C(=O)CNS(=O)(=O)c1ccc(C)cc1	-1	-2	16739*	-3
Cc1ccc2c(c1)N(CCC(=O)NCCN1CCOCC1)C(=O)CO2	-1	-3	20041*	0
Cc1cccc(N2CCN(S(=O)(=O)c3ccc4c(c3)n(C)c(=O)c(=O)n4C)CC2C)c1 (configuration not stated)	?	8	19587*	-4
Cc1ccc(C)n1-c1ccc(-n2cnnn2)cc1	1	0	16233*	0
CCOC(=O)N1CCN(C(=O)c2ccc(CS(=O)(=O)c3ccccc3OC)o2)CC1	?	6	20166*	-2
CCS(=O)(=O)N1CCN(C(=O)COc2ccc(-c3ccccc3)cc2)CC1	0	0	22952*	-21
Cc1nn(CC(=O)NCCN2CCOCC2)c(=O)c2cc3sccc3n12	1	-4	5692	-2
Cc1cccc(NC(=O)c2cc([N+](=O)[O-])ccc2NC2CCCCC2)c1	2	-12	1988	0

Compound activity: PubChem BioAssay, NMMLSC
